From PubChem
The list is not random: actives were taken first. Their share in the collection is about 2.3%.
Pol iota inh = qHTS for Inhibitors of Polymerase Iota. DNA polymerase iota (Homo sapiens), Q9UNA4. Pol iota fluorescent replication assay, 10 min. Potency, µM (doses to about 115 µM), for the others: at the highest dose activity, negative = inhibition, hits mostly inhibitors. 390,000 tested, 1% active. AID 588590, 2011
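Fluorescent replication assay read twice, at 0 min and 10 min after adding 50 nM (final) substrate. Enzyme (10 nM) and compounds were first incubated 15 min at room temperature; enzyme-free buffer wells were negative controls.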
POLK inh = qHTS for Inhibitors of Polymerase Kappa; purified Pol kappa, fluorescent DNA synthesis assay, 10 min; Potency, µM (highest dose often 107 µM), without a hit: at the top dose activity, negative = inhibition, most hits filed as inhibitors; 400,000 tested, 0.53% active; note: % is set by controls: 0 for no effect and ±100 for the full control effect
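Here, compound and 10 nM enzyme are combined for 15 min at room temperature; adding 50 nM substrate (final) starts DNA synthesis, tracked by fluorescence at 0 and 10 min against buffer-only wells.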
WRN helicase inh = qHTS for Inhibitors of WRN Helicase; WRN helicase unwinding, fluorescent forked duplex, kinetic; Potency, µM (highest dose often 114 µM), for inactives: at the top dose activity change, negative = inhibition, usual class: inhibitors; AID 651768, 2012; Bifunctional 3'-5' exonuclease/ATP-dependent helicase WRN (Homo sapiens), Q14191; 360,000 tested, 0.46% active; note: % is set by controls: 0 for no effect and ±100 for the full control effect; nearly all actives have a fitted effect of over 55% in size
Target sequence (Q14191 whole entry, looked up): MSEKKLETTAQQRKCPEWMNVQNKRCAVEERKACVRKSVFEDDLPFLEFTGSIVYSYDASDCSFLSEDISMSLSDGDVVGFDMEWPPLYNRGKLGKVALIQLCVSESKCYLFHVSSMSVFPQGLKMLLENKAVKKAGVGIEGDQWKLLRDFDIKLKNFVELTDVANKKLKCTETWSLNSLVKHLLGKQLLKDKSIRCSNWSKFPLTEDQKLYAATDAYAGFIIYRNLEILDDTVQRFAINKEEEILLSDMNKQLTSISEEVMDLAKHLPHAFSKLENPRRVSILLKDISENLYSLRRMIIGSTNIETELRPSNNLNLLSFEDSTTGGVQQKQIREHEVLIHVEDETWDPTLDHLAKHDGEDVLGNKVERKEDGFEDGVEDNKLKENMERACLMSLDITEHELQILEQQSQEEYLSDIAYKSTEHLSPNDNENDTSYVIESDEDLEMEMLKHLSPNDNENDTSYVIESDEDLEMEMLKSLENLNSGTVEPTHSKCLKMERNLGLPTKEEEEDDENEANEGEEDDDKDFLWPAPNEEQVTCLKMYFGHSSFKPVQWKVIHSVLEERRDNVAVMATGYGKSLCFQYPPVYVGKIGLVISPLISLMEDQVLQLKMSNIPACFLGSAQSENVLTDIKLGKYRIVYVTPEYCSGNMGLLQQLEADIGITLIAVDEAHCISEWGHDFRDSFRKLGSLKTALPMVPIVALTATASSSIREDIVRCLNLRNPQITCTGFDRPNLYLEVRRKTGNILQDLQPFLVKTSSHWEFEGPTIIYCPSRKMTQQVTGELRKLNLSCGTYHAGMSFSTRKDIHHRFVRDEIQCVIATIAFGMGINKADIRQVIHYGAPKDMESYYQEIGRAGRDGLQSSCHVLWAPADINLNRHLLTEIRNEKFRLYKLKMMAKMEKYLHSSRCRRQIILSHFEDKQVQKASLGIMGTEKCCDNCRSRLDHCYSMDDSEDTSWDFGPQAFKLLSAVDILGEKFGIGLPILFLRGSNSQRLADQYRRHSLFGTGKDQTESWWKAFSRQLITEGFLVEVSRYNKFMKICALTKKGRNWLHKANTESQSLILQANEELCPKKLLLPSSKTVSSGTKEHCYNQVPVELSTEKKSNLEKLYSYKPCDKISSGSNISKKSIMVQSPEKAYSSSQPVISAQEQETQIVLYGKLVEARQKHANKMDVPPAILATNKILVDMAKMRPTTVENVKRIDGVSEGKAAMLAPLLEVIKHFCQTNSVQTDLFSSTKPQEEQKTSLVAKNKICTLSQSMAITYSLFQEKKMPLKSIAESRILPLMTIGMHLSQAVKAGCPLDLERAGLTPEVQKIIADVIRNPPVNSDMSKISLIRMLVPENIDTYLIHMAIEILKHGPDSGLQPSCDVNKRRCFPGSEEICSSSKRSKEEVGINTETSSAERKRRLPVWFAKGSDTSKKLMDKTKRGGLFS
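Primary qHTS, 1536-well format. 20 nM WRN + compound, 15 min RT; start with 100 nM forked fluorophore/quencher duplex, 2 mM ATP (final); kinetic read ex 525/em 598 nm.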
POLH inh = qHTS for Inhibitors of Polymerase Eta. DNA polymerase eta (Homo sapiens), Q9Y253. recombinant Pol eta, fluorescent DNA replication assay. Potency, µM (series often up to 114 µM), without a hit: at the top dose activity change, negative = inhibition, most hits filed as inhibitors. 390,000 tested, 1.2% active. AID 588591, 2011; note: % is set by controls: 0 for no effect and ±100 for the full control effect
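Pol eta (10 nM) was preincubated with compounds for 15 min at room temperature, after which fluorescent replication substrate (50 nM final) was added to start the reaction. Fluorescence was read kinetically at 0 and 10 min.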
POLB inh = qHTS Assay for Inhibitors of DNA Polymerase Beta. P06746. Pol beta primer extension/strand displacement, fluorescence kinetic. Potency, µM (series often up to 114 µM), for the others: top-dose activity change, negative = inhibition, hits mostly inhibitors. 340,000 tested, 1.3% active. AID 485314, 2010; note: % is set by controls: 0 for no effect and ±100 for the full control effect
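Pol beta (10 nM) was preincubated with compound for 15 min at room temperature. The reaction was then started with 50 nM substrate and read immediately and after a further 10 min at room temperature.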
* hit, by the source's call; u = inconclusive; x = not tested or not shown; [ ] = another dose, or the depositor's remark. Calls come from the whole dose curve; as a rule, active = well fitted curve in the direction sought with a large enough effect; inconclusive = small, poorly fitted or top-dose-only effect, or another doubt; inactive = no such curve, though single readings can be large; an effect the other way counts as inactive or inconclusive. Potency is the fitted concentration of half-maximal effect.

SMILES	Pol iota inh	POLK inh	WRN helicase inh	POLH inh	POLB inh
O=C1CCCc2[nH]c(=O)c(C(=O)NCc3ccccc3)cc21	6.8%	-5.3%	x	x	x
Cc1cccc(C)c1NC(=O)CSc1nnc(-c2ccco2)c(-c2ccco2)n1	u	28.2µM*	35.5µM*	3.55µM*	3.16µM*
O.O.[Mn].[Mn].[Mn].[OH-].[OH-]	x	2.0%[60.1 µM]	x	x	x
Cc1ccc(/C=C/c2nc3ccccc3c(=O)[nH]2)cc1	20.7%	-6.0%	-13.8%	1.7%	-2.7%
O=C(Cc1ccc(S(=O)(=O)N2CCCC2)s1)N1CCN(c2ccccc2)CC1	54.5%	0.4%	-3.7%	-9.1%	31.6µM*
Cc1ccccc1OCCSc1nc2ccc(NC(=O)c3cccc(F)c3)cc2s1	17.4%	-0.8%	x	-6.5%	1.8%
CC(=O)c1ccc(NC(=O)CSC2=Nc3ccccc3N=C(c3ccc(F)cc3)C2)cc1	9.6%	-18.2%[60.1 µM]	x	-14.2%	-9.6%
CCN(CC)C(=O)Oc1ccc2c(c1)O/C(=C\c1ccco1)C2=O	u	-11.8%	6.6%	-25.8%	44.7µM*
Nc1ccc(N)c(C(=O)O)c1	2.51µM*	6.31µM*	31.6µM*	1.26µM*	0.398µM*
Cc1cc(C(=O)COC(=O)c2cc(Cl)ccc2N)c(C)n1Cc1ccco1	u	-41.3%	-26.9%	-16.1%	39.8µM*
Cn1c(-c2ccc3nc(N)sc3c2)nc2cc(N)ccc21	31.6µM*	70.8µM*	u	u	20µM*
CCC(=O)Oc1ccc2c(c1)O/C(=C\c1ccco1)C2=O	u	u	-24.0%	u	u
CCn1c2ccccc2c2cc(/C=N/n3cn[nH]c3=S)ccc21	-3.2%	-12.6%	-5.3%	-0.7%	18.5%
CCOC(=O)C1CCN(S(=O)(=O)c2ccc3c(c2)CC(=O)N3C)CC1	14.1µM*	-11.8%	5.2%	u	-3.5%
CCn1c2ccccc2c2cc(/C=N/n3c(-c4cc(C)[nH]n4)n[nH]c3=S)ccc21	u	-17.4%	-12.4%[11.6 µM]	u	50.1µM*
N#CC(C#N)=C1C=C2C=C(N3CCCCC3)CCC2CC1 (stereo unspecified)	u	-7.0%	u	79.4µM*	50.1µM*
Cc1ccc(NC(=O)COC(=O)c2ccc([N+](=O)[O-])s2)c(C)c1	-1.9%	7.4%[60.1 µM]	4.2%	5.5%	-15.3%
Brc1ccc(C=C2C=c3ccccc3=C2)cc1	40.3%	-33.9%	x	x	x
Nc1ccc2c(O)cc(S(=O)(=O)O)cc2c1	8.91µM*	14.1µM*	u	5.62µM*	x
O=C(O)CC(NC(=O)c1ccco1)c1ccco1 (stereo unspecified)	-9.5%	-10.1%	9.9%	u	79.4µM*
O=c1c(CO)cc(CO)cc(CO)c1O	u	-1.8%	-1.0%	0.4%	2.1%
Cc1cc(C)cc(NC(=O)Cn2c(-c3cncs3)nc3ccccc32)c1	89.1µM*	-13.7%	x	x	u
CCN1C(=NCc2cccc(C(F)(F)F)c2)N[C@@H](c2cccc(C(F)(F)F)c2)C(C(=O)OC)=C1C	28.4%	2.5%	x	x	x
Cc1ccc(S(=O)(=O)N2CCN(c3cc(-c4cccs4)nc4ccccc34)CC2)cc1	1.3%	-21.6%	x	x	x
Cc1ccccc1N1CC(C(=O)Nc2nnc(SCc3cccnc3)s2)CC1=O (stereo unspecified)	u	-14.0%	u	17.8µM*	31.6µM*
SMILES	Pol iota inh	POLK inh	WRN helicase inh	POLH inh	POLB inh
CC(C)(C)n1ncc2c(=O)n(Cc3ccc(SC(=O)O)cc3Cl)cnc21	-4.5%	-10.0%	x	x	x
O=C1C2CC=C(Cl)CC2C(=O)N1CN(Cc1ccco1)CN1C(=O)C2CC=C(Cl)CC2C1=O (stereo unspecified)	u	-3.5%	-17.3%	u	35.5µM*
COc1ccc(-c2c(C)c3ccc(O)c(CN4CCC(C)CC4)c3oc2=O)cc1OC	-18.4%	-6.7%[60.1 µM]	x	1.8%	5.3%
Cc1ccc(NC(=O)CN(C)C(=O)Cc2ccc(Cl)c(Cl)c2)cc1	11.9%	-4.3%	-6.7%	-14.5%	-2.3%
COC(=O)COc1ccc2c(c1)O/C(=C\c1ccco1)C2=O	u	-26.2%	u	u	31.6µM*
C=C(C)C1CC=C(C)/C(=N/NC(=O)CNc2ccc(OCC)cc2)C1 (stereo unspecified)	89.1µM*	0.2%	-6.5%	-2.8%	-1.6%
Cc1cccc(Cn2ccc(-c3ccc(Cl)cc3)c(C#N)c2=O)c1	-4.8%	-2.4%	-0.6%	-15.2%	-6.2%
CCCCNC(=O)CCCN1C(=O)c2ccccc2Sc2ncccc21	1.2%	0.1%	x	-11.9%	-5.9%
CCOc1cccc(=O)c2c(C)n(Cc3ccco3)c(C)c12	11.8%	-12.7%	14.0%	-12.7%	25.1µM*
NC1=C(Br)C(=O)c2ncccc2C1=O	11.2µM*	-4.5%	u	17.8µM*	x
CCOC(=O)c1noc2nc(C)n(CC(=O)Nc3ccc(OC)c(Cl)c3)c(=O)c12	10.0%	3.8%[60.1 µM]	x	-9.3%	20µM*
Cc1ccc2c(N)c(C)ccc2c1	14.5%	-10.3%	-27.8%	-3.5%	15.4%
CC(C)CNc1ncnc2oc(-c3ccco3)c(-c3ccco3)c12	u	-39.5%	x	x	x
O=C(Nc1nnc(C23CC4CC(CC(C4)C2)C3)s1)c1ccc(N2C(=O)CCC2=O)cc1	u	-41.4%	-14.9%[57.1 µM]	u	10µM*
O=C(/C=C/c1ccc(O)c(O)c1)c1ccc(O[C@@H]2O[C@H](CO)[C@@H](O)[C@H](O)[C@H]2O)c(O)c1O	x	0.189µM*	x	x	x
O=C(c1ccccc1)c1ccc2nc(N3CCN(c4ccccc4)CC3)c3nncn3c2c1	21.2%	0.0%	x	-16.0%	-9.7%
Cc1ccc(S(=O)(=O)Nc2nc3n(n2)C(c2ccc(Cl)cc2)C=C(c2ccccc2)N3)cc1 (stereo unspecified)	-7.2%	4.2%	x	89.1µM*	-1.2%
Cc1ccc(C(=O)OCC(=O)NCCc2ccc(S(N)(=O)=O)cc2)o1	-13.3%	-32.7%	-25.5%	u	x
CCC(Cn1nnc2ccccc2c1=O)NC(=O)Nc1ccc(C)c(C)c1 (stereo unspecified)	u	-6.4%	x	-16.6%	0.5%
O=C(CSC(=S)N1CCCC1)c1cc(Br)cc(Br)c1O	u	u	56.2µM*	u	50.1µM*
CC(C)(C)c1ccc(C(=O)C[n+]2cc(Br)cc(Br)c2)cc1	9.8%	6.4%	x	x	x
Cc1cc(Br)ccc1SCC(=O)OC/C(O)=C(\C#N)c1nc2ccccc2[nH]1	33.5%	0.6%	4.4%	-10.7%	3.2%
C/C(=N\NC(=O)c1cc2ccccc2cc1O)c1cccs1	u	-38.9%	u	-16.5%	u
